Data on 40 compounds can be found in PubChem BioAssay (Tox21).

Results filed as inconclusive are left out. A number with no mark means an inactive call. The source made the active and inactive calls. The call rests on the fitted dose curve; in most records, active means well fitted cell-killing curve with a large enough effect in the repeat runs; inconclusive means weak or mixed curves, or effect the other way; inactive means flat fitted curve, though single readings scatter.
On the % scale 0 is the no-effect control and ±100 the full control effect; potency means the concentration at half of the fitted maximal effect.

This assay in a line: Nuclear factor erythroid 2-related factor 2/antioxidant responsive element (Nrf2/ARE) small molecule agonists: qHTS cell viability counter screen in human keratinocytes (AID 1919968). Further: nearly all actives have a fitted effect of over 55% in size. The conditions noted are these: KeratinoSens HaCaT ARE cells viability, CellTiter-Fluor, 24 h; series mostly up to 92.4 µM; activity change, negative = cytotoxicity: at the top concentration. From the text:
U.S. Tox21 Program National Center for Advancing Translational Sciences [NCATS] Division of Preclinical Innovation [DPI] U.S. Environmental Protection Agency [EPA] National Institutes of Environmental Health Sciences [NIEHS] National Toxicology Program [NTP] U.S. Food and Drug Administration [FDA] Tox21 Assay Overview: Oxidative stress has been implicated in the pathogenesis of a variety of diseases ranging from cancer to neurodegeneration. The antioxidant response element (ARE) signaling pathway plays an important role in the amelioration of oxidative stress. The KeratinoSens (Givaudan, Switzerland) is an in vitro test method which quantifies luciferase induction as a measure of activation of Keap1-Nrf2-antioxidationt/electrophile response element (ARE) dependant pathway in HaCaT human keratinocytes stably transfected with a selectable plasmid. The KeratinoSens assay is a cell-based assay with a reporter cell line to detect potential skin sensitizers by their ability to induce the Nrf2/ARE-response. The activation of the report gene under culture conditions can be detected by ONE-Glo Luciferase Assay System (Promega, Madison, WI). This cell line has been used to screen the Tox21 10K compound library to identify agonists that induce oxidative stress. The cytotoxicity of the Tox21 compound library against the KS-ARE cell line was tested in parallel by measuring the cell viability using CellTiter- Fluor assay system (Promega, Madison, WI) in the same wells.
Tox21 Assay Protocol Summary: HaCaT derived cell line KeratinoSens were dispensed at 1,500 cells/5uL/well in 1536-well white wall/solid bottom plates using a Multidrop Combi (ThermoFisher Scientific, Waltham, MA) dispenser. After the assay plates were incubated at 37 C/5% CO2 for 5 h, 23 nL of compounds dissolved in DMSO, positive controls or DMSO only was transferred to the assay plate by a pintool workstation (Kalypsys, San Diego, CA). The plates were incubated at 37 C/5% CO2 for 23 h, followed by addition of 1uL/well of CellTiter-Fluor reagent into the assay plates using a Flying Reagent Dispenser (Aurora Discovery, San Diego, CA) for cell viability readout that measures cytotoxicity. After 1 h incubation at 37 C/5% CO2 the fluorescence intensity was measured using a ViewLux (PerkinElmer, Shelton, CT) plate reader.
A general note: qHTS replaces the single test concentration by a dilution series.
Regarding `CNC(=O)/C=C(\C)OP(=O)(OC)OC`, the “activity change, negative = cytotoxicity” value was -0.723%.

`Cc1ncsc1CCCl`: the “activity change, negative = cytotoxicity” value is -0.185% [at 42.5 µM].

For `CCC(C)(C)O`, the “activity change, negative = cytotoxicity” value is 0.471%.

Regarding `C=COC(C)=O`, the “activity change, negative = cytotoxicity” value was -5.43%.

As to `CC(C)N(C(=O)SC/C(Cl)=C/Cl)C(C)C`, the “activity change, negative = cytotoxicity” value was 5.63%.

Take `N#Cc1c(-c2ccc(Cl)cc2)[nH]c(C(F)(F)F)c1Br`: the Potency is 10.9 µM (active).

On to `C/C(=C\c1ccccc1)[N+](=O)[O-]`, for which the Potency was 30.6 µM (active).

Consider `Cc1ncc(C[n+]2csc(CCO)c2C)c(N)n1`, for which the “activity change, negative = cytotoxicity” value is 8.74%.

Take `O=C1NC(=O)C(=O)C(=O)N1`: the “activity change, negative = cytotoxicity” value was 1.56%.

As to `CC(=O)[O-].CC(=O)[O-].O.O.O.[Pb+2]`, the “activity change, negative = cytotoxicity” value was -6.48%.

`C[As+](C)(C)CC(=O)[O-]`: the “activity change, negative = cytotoxicity” value was -0.158%.

Consider `ClCc1ccc(Cl)cc1Cl`, for which the “activity change, negative = cytotoxicity” value is -7.87%.

Regarding `O=C(CCl)C(Cl)Cl`, the Potency was 19.5 µM (active).

For the compound `CCOP(=S)(OCC)SCCS(=O)(=O)CC`, the “activity change, negative = cytotoxicity” value was -14.5%.

For the compound `CCC(C)c1cc(C(C)(C)C)cc(-n2nc3ccccc3n2)c1O` (stereo not given), the “activity change, negative = cytotoxicity” value is -0.386% [at 42.5 µM].

With `Cc1nc(N)nc(N)n1`, the “activity change, negative = cytotoxicity” value was -0.87%.

As for `Clc1cc2c(cc1Cl)Oc1cc(Cl)c(Cl)cc1O2`, the activity change, negative = cytotoxicity was 5.41% [at 0.349 µM].

Turning to `Oc1ccc(C(=C(Cl)Cl)c2ccc(O)cc2)cc1`, the Potency is 68.5 µM (active).

On to `CCOP(=S)(OCC)Oc1nc(Cl)n(C(C)C)n1`, for which the “activity change, negative = cytotoxicity” value is 4.62%.

In the case of `CCN[C@H](C)Cc1cccc(C(F)(F)F)c1`, the “activity change, negative = cytotoxicity” value was 1.59%.

Turning to `CCOC(=O)COc1cc(-c2nn(C)c(OC(F)F)c2Cl)c(F)cc1Cl`, the “activity change, negative = cytotoxicity” value was 2.54%.

Consider `CCOP(=O)(SC(C)CC)N1CCSC1=O` (stereo not given), for which the “activity change, negative = cytotoxicity” value is -7.09%.

In the case of `CCCCCCCCCC[N+](C)(C)CCCCCCCCCC`, the Potency was 27.3 µM (active).

For the compound `C=CC(=O)OCCCCOC(=O)C=C`, the Potency is 61.1 µM (active).

For `O=C1CN=C(c2ccccc2)c2cc([N+](=O)[O-])ccc2N1`, the “activity change, negative = cytotoxicity” value is 3.66% [at 42.5 µM].

`COP(=O)(OC)Oc1ccc([N+](=O)[O-])cc1`: the “activity change, negative = cytotoxicity” value is -7.49%.

For the compound `CC(=O)[C@H]1CC[C@H]2[C@@H]3CC[C@H]4C[C@H](O)CC[C@]4(C)[C@H]3C(=O)C[C@]12C`, the “activity change, negative = cytotoxicity” value was -16.7% [at 42.5 µM].

Consider `COC(=O)N(OC)c1ccccc1COc1ccn(-c2ccc(Cl)cc2)n1`, for which the “activity change, negative = cytotoxicity” value was 0.315%.

As to `O=[N+]([O-])c1ccc2ccc3cccc4ccc1c2c34`, the “activity change, negative = cytotoxicity” value was -10.7%.

With `COc1ncc(F)c2nc(S(=O)(=O)Nc3c(F)cccc3F)nn12`, the “activity change, negative = cytotoxicity” value is -0.327% [at 42.5 µM].

On to `CC/C(=N\OC/C=C/Cl)C1=C(O)CC(C2CCOCC2)CC1=O` (stereo not given), for which the “activity change, negative = cytotoxicity” value is 3.25%.

With `CCOC(=O)Cc1ccccc1`, the “activity change, negative = cytotoxicity” value is 6.45%.

Regarding `Nc1cc2c3c(c1)C(c1ccccc1)=N[C@@H](NC(=O)c1cccnc1)C(=O)N3CC2`, the “activity change, negative = cytotoxicity” value was -1.33%.

On to `ClC(Br)Br`, for which the “activity change, negative = cytotoxicity” value is 1.4%.

Consider `COc1cc(CC(C)N)cc(OC)c1OC` (stereo not given), for which the “activity change, negative = cytotoxicity” value was -12%.

Consider `ClC1=C(Cl)[C@]2(Cl)[C@@H]3[C@@H]4C[C@@H]([C@H]5O[C@@H]45)[C@@H]3[C@@]1(Cl)C2(Cl)Cl`, for which the Potency is 48.6 µM (active).

On to `C[N+](C)(C)CC1CO1` (stereo not given), for which the “activity change, negative = cytotoxicity” value was 4.68%.

For `CNC(=O)Oc1cccc(N=CN(C)C)c1`, the “activity change, negative = cytotoxicity” value was -10.6%.

`[Cl][Sb]([Cl])[Cl]`: the “activity change, negative = cytotoxicity” value is 2.53%.

For the compound `CCCCCCCCCCCCCC[P+](CCCCCC)(CCCCCC)CCCCCC` (tested in a mixture with another compound), the Potency was 6.86 µM (active).
